From PubChem BioAssay (EPA / NIEHS)
Inconclusive results are not listed. Activity calls are given as the source filed them. The calls were made as follows, unless noted: active = hit-call score of the fitted dose curve at least 0.9, where 1 is the maximum; inconclusive = response in the unintended direction; inactive = score below 0.9.

How the values were obtained:
[1] = target: Glucocorticoid receptor (Homo sapiens) (UniProt P04150); assay: ATG_GR_TRANS: Attagene TRANS-FACTORIAL HepG2 Assay for human Glucocorticoid Receptor (GR) (AID 2282978); details: HepG2 Attagene TRANS GR reporter, mRNA transcription;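 also: activators score as hits since higher reporter transcript over DMSO is fitted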
Sequence of Glucocorticoid receptor (Homo sapiens) (P04150 whole entry, looked up, the tested form may be a part): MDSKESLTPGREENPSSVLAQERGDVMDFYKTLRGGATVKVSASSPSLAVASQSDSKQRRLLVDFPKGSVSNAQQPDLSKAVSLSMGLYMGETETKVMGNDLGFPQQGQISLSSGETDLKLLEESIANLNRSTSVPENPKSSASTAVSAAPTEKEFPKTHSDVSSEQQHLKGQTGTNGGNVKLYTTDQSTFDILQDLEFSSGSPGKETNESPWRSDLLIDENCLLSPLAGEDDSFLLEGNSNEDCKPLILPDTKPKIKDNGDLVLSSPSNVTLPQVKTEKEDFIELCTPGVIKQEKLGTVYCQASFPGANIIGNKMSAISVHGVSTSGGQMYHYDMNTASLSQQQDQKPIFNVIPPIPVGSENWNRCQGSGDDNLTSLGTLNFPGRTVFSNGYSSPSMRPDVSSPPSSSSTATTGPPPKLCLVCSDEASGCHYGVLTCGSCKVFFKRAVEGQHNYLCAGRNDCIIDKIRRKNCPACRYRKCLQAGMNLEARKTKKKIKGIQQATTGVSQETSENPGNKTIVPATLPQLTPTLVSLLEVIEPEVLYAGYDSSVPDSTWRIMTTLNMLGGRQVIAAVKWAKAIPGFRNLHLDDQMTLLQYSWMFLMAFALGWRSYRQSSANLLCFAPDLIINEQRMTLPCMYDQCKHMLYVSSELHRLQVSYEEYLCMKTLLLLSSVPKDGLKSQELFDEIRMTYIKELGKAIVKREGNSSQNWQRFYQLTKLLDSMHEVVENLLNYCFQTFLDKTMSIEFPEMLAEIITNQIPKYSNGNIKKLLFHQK
Outline: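 HepG2 cells transiently transfected with multiplexed reporter units in which chimeric NR-GAL4 proteins drive GAL4-UAS reporters; 24 h compound exposure. Reporter mRNA measured by RT-PCR, 6-FAM labelling, HpaI digestion and capillary electrophoresis; gain-of-signal fitted versus DMSO.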

[2] = target: Hepatocyte nuclear factor 4-alpha (Homo sapiens) (UniProt P41235); assay: ATG_HNF4a_TRANS: Attagene TRANS-FACTORIAL HepG2 Assay for human Hepatocyte Nuclear Factor 4 alpha (HNF4a) (AID 2282982); details: HepG2 HNF4a transactivation reporter, mRNA readout
Sequence of Hepatocyte nuclear factor 4-alpha (Homo sapiens) (P41235 whole entry, looked up, the tested form may be a part): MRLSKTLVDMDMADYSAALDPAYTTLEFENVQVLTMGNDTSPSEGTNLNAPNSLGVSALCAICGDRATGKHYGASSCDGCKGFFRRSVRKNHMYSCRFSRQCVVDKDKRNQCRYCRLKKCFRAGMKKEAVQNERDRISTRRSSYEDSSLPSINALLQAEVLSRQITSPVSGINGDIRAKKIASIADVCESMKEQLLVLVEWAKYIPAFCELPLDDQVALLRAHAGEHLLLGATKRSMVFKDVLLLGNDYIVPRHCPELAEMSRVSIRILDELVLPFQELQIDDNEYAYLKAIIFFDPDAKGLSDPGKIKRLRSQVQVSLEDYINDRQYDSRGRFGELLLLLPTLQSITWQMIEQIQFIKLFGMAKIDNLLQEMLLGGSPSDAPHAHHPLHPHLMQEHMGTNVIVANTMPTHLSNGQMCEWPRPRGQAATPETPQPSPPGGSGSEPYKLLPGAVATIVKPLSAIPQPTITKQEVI
Outline: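 Gain-of-signal mRNA induction, relative to DMSO vehicle, was read after 24 h compound treatment of HepG2 cells bearing transfected GAL4-UAS reporters. Detection used RT-PCR, 6-FAM primer extension and capillary electrophoresis.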

[3] = ATG_M_06_TRANS: Attagene TRANS-FACTORIAL HepG2 Assay for M06 Transcription Factor (Internal Marker) (AID 2282983); details: HepG2 Attagene TRANS M06 internal marker reporter
Outline: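 Transfect HepG2 with MRTUs → dose compounds 24 h → isolate RNA, oligo(dT) RT → PCR with reporter primers → 6-FAM primer extension → HpaI digest → CE fragment analysis. Positive direction vs DMSO.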

[4] = ATG_M_32_TRANS: Attagene TRANS-FACTORIAL HepG2 Assay for M32 Transcription Factor (Internal Marker) (AID 2282984); details: HepG2 Attagene TRANS M32 internal marker reporter;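 also: transcript level of a background control reporter unit measured by RT-PCR and capillary electrophoresis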
Outline: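 Capillary electrophoresis of 6-FAM-labelled reporter fragments gives the signal; data fitted for gain over DMSO negative control. Source: HepG2 cells bearing transient multiple reporter transcription units, 24 h exposure.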

[5] = target: Nuclear receptor subfamily 4 group A member 2 (Homo sapiens) (UniProt P43354); assay: ATG_NURR1_TRANS: Attagene TRANS-FACTORIAL HepG2 Assay for human Nuclear Receptor Related Protein 1 (NURR1) (AID 2282985); details: HepG2 Attagene TRANS reporter, mRNA readout
Sequence of Nuclear receptor subfamily 4 group A member 2 (Homo sapiens) (P43354 whole entry, looked up): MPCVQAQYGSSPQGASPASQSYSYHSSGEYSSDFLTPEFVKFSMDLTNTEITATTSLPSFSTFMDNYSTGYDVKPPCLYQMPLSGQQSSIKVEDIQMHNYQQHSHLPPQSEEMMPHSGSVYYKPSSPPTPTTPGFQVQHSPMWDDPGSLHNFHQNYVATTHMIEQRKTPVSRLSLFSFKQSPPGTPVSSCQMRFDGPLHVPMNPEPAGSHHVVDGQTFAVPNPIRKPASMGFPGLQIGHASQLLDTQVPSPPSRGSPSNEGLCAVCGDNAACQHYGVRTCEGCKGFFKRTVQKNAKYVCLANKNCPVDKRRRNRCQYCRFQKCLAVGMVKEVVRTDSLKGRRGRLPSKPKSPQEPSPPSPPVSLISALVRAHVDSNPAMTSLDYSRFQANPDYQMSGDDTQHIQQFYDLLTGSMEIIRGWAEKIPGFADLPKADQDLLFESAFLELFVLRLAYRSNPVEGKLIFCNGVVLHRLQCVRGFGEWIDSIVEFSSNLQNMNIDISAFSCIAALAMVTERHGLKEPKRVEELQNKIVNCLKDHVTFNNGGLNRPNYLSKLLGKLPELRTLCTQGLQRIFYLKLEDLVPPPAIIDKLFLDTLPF
Outline: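 HepG2 / transient MRTU transfection / 24 h compound exposure / RT-PCR + CE fluorescence of reporter mRNA / gain-of-signal vs DMSO.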

[6] = target: Transcriptional activator Myb (Homo sapiens) (UniProt P10242); assay: ATG_Myb_CIS: Attagene CIS-FACTORIAL HepG2 Assay for human Myeloblastosis (Myb) Proto-Oncogene Transcription Factor (AID 2282986; active = hit-call score of the fitted dose curve at least 0.9, where 1 is the maximum; inactive = score below 0.9); details: HepG2 Attagene CIS-FACTORIAL Myb reporter transcription; actives raise or lower the signal
Sequence of Transcriptional activator Myb (Homo sapiens) (P10242 whole entry, looked up): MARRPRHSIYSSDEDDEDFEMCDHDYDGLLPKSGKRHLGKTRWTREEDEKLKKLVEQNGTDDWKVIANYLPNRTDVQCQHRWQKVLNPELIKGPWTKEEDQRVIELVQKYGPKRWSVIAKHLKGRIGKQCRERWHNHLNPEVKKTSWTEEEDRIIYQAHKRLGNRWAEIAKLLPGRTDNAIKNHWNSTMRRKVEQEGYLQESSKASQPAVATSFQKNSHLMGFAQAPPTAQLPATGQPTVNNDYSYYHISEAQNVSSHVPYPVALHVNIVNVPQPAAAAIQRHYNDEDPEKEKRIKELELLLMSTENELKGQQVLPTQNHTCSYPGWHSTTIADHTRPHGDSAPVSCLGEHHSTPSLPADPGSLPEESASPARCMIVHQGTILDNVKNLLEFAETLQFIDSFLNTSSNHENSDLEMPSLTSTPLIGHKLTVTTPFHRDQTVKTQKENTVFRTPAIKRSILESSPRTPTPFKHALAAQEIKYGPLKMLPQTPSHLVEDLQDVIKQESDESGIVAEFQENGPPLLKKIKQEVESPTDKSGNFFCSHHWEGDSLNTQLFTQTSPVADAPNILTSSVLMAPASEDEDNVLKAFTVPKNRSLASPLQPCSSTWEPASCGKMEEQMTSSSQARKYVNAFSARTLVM
Outline: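 HepG2 cells were transiently transfected with cis-regulated multiple reporter transcription units reflecting endogenous Myb activity, then exposed to compound for 24 hours. Reporter mRNA was measured by RT-PCR with capillary electrophoresis; bidirectional fitting versus DMSO baseline.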

[7] = target: Nuclear respiratory factor 1 (Homo sapiens) (UniProt Q16656); assay: ATG_NRF1_CIS: Attagene CIS-FACTORIAL HepG2 Assay for human Nuclear Respiratory Factor 1 (NRF1) Orphan Gene (AID 2282987; active = hit-call score of the fitted dose curve at least 0.9, where 1 is the maximum; inactive = score below 0.9); details: HepG2 NRF1 cis-element reporter, Attagene multiplex; actives raise or lower the signal
Sequence of Nuclear respiratory factor 1 (Homo sapiens) (Q16656 whole entry, looked up): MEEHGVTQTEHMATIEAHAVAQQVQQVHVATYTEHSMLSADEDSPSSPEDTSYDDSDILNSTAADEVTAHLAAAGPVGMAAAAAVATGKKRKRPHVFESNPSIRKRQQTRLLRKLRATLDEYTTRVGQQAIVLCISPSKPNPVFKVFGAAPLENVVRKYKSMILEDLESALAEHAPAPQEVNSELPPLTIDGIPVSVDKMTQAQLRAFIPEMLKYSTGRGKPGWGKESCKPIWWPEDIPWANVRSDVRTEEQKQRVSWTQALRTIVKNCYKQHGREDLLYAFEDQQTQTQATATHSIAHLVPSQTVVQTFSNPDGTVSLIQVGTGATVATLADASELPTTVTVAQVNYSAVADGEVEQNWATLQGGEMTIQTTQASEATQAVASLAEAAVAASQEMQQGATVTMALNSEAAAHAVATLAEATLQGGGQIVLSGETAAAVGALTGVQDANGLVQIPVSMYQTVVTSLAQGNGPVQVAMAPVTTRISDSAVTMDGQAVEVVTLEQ
Outline: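 HepG2 cells transiently transfected with multiple reporter transcription units under cis-regulatory promoter control, so endogenous transcription-factor activity is read. After 24 h compound exposure, reporter mRNA quantified by RT-PCR, fluorescent labelling, HpaI digestion and capillary electrophoresis; bidirectional fitting versus DMSO.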

[8] = target: Bile acid receptor (Homo sapiens) (UniProt Q96RI1); assay: ATG_FXR_TRANS: Attagene TRANS-FACTORIAL HepG2 Assay for Farnesoid X Receptor (FXR) (AID 2282979); details: HepG2 Attagene TRANS FXR-GAL4 reporter transcription;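 also: hits raise reporter mRNA above DMSO so AC50 marks FXR activation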
Sequence of Bile acid receptor (Homo sapiens) (Q96RI1 whole entry, looked up, the tested form may be a part): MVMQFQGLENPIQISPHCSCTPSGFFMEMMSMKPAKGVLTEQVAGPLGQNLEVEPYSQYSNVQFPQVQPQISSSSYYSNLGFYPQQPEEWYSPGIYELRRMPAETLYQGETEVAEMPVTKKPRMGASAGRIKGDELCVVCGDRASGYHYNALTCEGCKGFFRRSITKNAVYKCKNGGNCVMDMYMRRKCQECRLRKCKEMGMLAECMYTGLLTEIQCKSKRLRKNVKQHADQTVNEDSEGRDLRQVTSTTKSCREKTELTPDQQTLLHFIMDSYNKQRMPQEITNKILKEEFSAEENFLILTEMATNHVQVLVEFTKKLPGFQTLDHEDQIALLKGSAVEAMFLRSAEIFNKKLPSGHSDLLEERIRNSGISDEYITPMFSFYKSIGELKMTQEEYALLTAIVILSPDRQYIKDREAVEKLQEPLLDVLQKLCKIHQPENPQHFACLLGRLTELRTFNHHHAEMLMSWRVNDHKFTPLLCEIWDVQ
Outline: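 Transient transfection of HepG2 with multiplexed GAL4-UAS reporter units; exogenous FXR-GAL4 chimera. Dose 24 h → TriZol RNA → oligo(dT) RT → PCR, 6-FAM primer extension, HpaI cut → CE. Gain vs DMSO.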

[9] = target: Oxysterols receptor LXR-alpha (Homo sapiens) (UniProt Q13133); assay: ATG_LXRa_TRANS: Attagene TRANS-FACTORIAL HepG2 Assay for human Liver X Receptor alpha (LXRa) (AID 2282980); details: HepG2 Attagene TRANS reporter, LXRa transactivation
Sequence of Oxysterols receptor LXR-alpha (Homo sapiens) (Q13133 whole entry, looked up, the tested form may be a part): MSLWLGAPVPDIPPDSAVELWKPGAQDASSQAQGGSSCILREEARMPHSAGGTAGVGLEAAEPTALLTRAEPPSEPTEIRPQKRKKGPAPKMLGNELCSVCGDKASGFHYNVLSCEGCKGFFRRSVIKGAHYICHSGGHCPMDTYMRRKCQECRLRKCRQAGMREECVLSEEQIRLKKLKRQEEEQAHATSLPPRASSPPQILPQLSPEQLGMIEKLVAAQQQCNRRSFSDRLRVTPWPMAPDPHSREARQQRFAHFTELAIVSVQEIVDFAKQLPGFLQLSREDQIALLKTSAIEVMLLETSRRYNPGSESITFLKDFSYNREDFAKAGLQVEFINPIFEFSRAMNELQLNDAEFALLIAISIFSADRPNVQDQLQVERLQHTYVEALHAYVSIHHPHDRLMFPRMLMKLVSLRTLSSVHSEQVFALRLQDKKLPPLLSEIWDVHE
Outline: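 Transfect HepG2 with GAL4-UAS multiplex reporter constructs (TRANS format, chimeric receptor-GAL4); treat 24 h; extract RNA, reverse-transcribe, PCR-amplify, FAM-label, HpaI-digest; resolve fragments by capillary electrophoresis. Upward response vs DMSO.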

[10] = target: Oxysterols receptor LXR-beta (Homo sapiens) (UniProt P55055); assay: ATG_LXRb_TRANS: Attagene TRANS-FACTORIAL HepG2 Assay for human Liver X Receptor beta (LXRb) (AID 2282981); details: HepG2 Attagene TRANS GAL4-LXRb reporter, mRNA
Sequence of Oxysterols receptor LXR-beta (Homo sapiens) (P55055 whole entry, looked up, the tested form may be a part): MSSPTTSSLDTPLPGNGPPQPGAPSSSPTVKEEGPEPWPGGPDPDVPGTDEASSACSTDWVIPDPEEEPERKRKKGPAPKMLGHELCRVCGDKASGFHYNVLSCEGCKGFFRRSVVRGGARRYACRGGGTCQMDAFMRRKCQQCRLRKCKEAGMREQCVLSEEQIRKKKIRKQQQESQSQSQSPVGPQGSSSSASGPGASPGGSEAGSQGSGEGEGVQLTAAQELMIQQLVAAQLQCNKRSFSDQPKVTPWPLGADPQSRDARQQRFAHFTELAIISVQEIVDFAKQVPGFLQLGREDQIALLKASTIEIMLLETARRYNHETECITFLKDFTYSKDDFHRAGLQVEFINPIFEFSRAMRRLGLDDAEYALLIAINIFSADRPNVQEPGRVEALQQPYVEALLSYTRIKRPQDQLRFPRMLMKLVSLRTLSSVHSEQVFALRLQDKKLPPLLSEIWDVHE
Outline: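 Gain-of-signal mRNA reporter endpoint, DMSO as negative control. Transiently transfected HepG2 cells carrying the NR-Gal4 chimera and GAL4-UAS reporter units were treated 24 h; transcripts quantified by RT-PCR and capillary electrophoresis fluorescence.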

Measured: AC50

CC(=O)C=CC1C(C)=CCC(C)C1(C)C (centres undefined)
inactive: [1] | [2] | [3] | [4] | [5] | [6]

NC(=O)C1CO1 (centres undefined)
inactive: [1] | [2] | [4] | [6] | [7]

O=[N+]([O-])c1ccc(CO)cc1
inactive: [1] | [3] | [4] | [5] | [6]

CC1=Nc2ccc3ccccc3c2C1(C)C
not listed: [1] | [3]
inactive: all other assays above

OCCCS
inactive: [1] | [2] | [5] | [6]

c1cc(C(c2ccc(OCC3CO3)cc2)C(c2ccc(OCC3CO3)cc2)c2ccc(OCC3CO3)cc2)ccc1OCC1CO1 (centres undefined)
inactive: [1] | [3] | [4] | [6] | [7]

CC(=O)OCC(C)OC(C)=O (centres undefined)
not listed: [1] | [5]
inactive: all other assays above

O=C1CC2CC1C1CCCC21 (centres undefined)
inactive: [1] | [4] | [6] | [7]

C1=CCCC1
inactive: [8] | [3] | [4] | [6] | [7]

CC(=O)Oc1ccc(C(C)=O)cc1
inactive: [8] | [10] | [4] | [5] | [7]

CCCCCCCCCCC=CC#N
inactive: [8] | [9] | [4] | [5] | [6] | [7]

Cc1oncc1C(=O)Nc1ccc(C(F)(F)F)cc1
not listed: [1] | [6] | [9]
inactive: all other assays above

O=C(C(Cl)Cl)N1CCOC12CCCCC2
inactive: [8] | [10] | [6] | [7]

CC(C)COC(=O)C=Cc1ccccc1
inactive: [8] | [9] | [10] | [3] | [5] | [7]

CCOC(=O)CC
not listed: [1] | [2] | [9]
inactive: all other assays above

CC[C@H]1OC(=O)[C@H](C)[C@@H](O[C@H]2C[C@@](C)(OC)[C@@H](O)[C@H](C)O2)[C@H](C)[C@@H](O[C@@H]2O[C@H](C)C[C@H](N(C)C)[C@H]2O)[C@](C)(O)C[C@@H](C)C(=NOCOCCOC)[C@H](C)[C@@H](O)[C@]1(C)O
inactive: [8] | [10] | [2] | [5] | [6] | [7]

COC(=O)c1sccc1S(N)(=O)=O
inactive: [8] | [3] | [4] | [5] | [6] | [7]

CC/C=C\C/C=C\C/C=C\CCCCCCCC(=O)O
inactive: [8] | [9] | [10] | [3] | [4] | [7]

CCC(Cc1ccccc1)(C(=O)c1ccc(N2CCOCC2)cc1)N(C)C (centres undefined)
active: [9] 23.3 µM | [10] 27.5 µM | [5] 41 µM | [7] 30.3 µM
inactive: [8] | [4] | [6]

CCCCC(CC)CCC(CC(C)C)OS(=O)(=O)O (centres undefined)
inactive: [8] | [10] | [3] | [4] | [5] | [7]

CCCCCCC(O)CO (centres undefined)
not listed: [1] | [4] | [10]
inactive: all other assays above

CC(C)c1ccc2c(C(C)C)cc(C(C)C)c(S(=O)(=O)O)c2c1
active: [5] 48 µM
inactive: [8] | [4] | [6] | [7]

O=C(Cl)c1cc(C(=O)Cl)cc(C(=O)Cl)c1
inactive: [8] | [3] | [4] | [6] | [7]

CCc1c(C(=O)O)c(=O)cnn1-c1ccc(Cl)cc1
inactive: [8] | [4] | [5] | [6] | [7]

CCOC(=O)N1CCC(=C2c3ccc(Cl)cc3CCc3cccnc32)CC1
active: [5] 15.6 µM
inactive: [8] | [4] | [6] | [7]

CCCCCCCCc1ccc(Nc2ccc(CCCCCCCC)cc2)cc1
not listed: [1] | [3] | [10]
inactive: all other assays above

COCC(C)N (centres undefined)
not listed: [1] | [2] | [10]
inactive: all other assays above

Cn1c(=O)[nH]c2ncn(C)c2c1=O
inactive: [8] | [10] | [3] | [4] | [6] | [7]

O=C1OC(=O)c2cc(Oc3ccc4c(c3)C(=O)OC4=O)ccc21
inactive: [8] | [10] | [2] | [3] | [6] | [7]
